Each structure is given as a SMILES string. Where “and” joins values, the source holds several entries; their conditions need not be identical. Identical values can stand only once. The whole screen tested about 16,000 compounds, of which about 5,800 (36%) were called active. About 23% were inconclusive and are not listed. Some of the results follow. Unmarked numbers belong to inactive results. The call rests on the fitted dose curve; in most records, active means well fitted curve in the direction sought with a large enough effect; inconclusive means small, poorly fitted or top-dose-only effect, or effect the other way; inactive means no such curve, though single readings can be large or run the other way.
On the % scale 0 is the no-effect control and ±100 the full control effect.

For this experiment, the target named is Cytochrome P450 2C19 (Homo sapiens) (UniProt P33261). Briefly: Cytochrome panel assay with activity outcomes. The conditions noted are these: recombinant CYP, pro-luciferin dealkylation, luminescence, p450-cyp2c19; series mostly up to 57.1 µM.
Chain of Cytochrome P450 2C19 (Homo sapiens) (P33261 whole entry, looked up): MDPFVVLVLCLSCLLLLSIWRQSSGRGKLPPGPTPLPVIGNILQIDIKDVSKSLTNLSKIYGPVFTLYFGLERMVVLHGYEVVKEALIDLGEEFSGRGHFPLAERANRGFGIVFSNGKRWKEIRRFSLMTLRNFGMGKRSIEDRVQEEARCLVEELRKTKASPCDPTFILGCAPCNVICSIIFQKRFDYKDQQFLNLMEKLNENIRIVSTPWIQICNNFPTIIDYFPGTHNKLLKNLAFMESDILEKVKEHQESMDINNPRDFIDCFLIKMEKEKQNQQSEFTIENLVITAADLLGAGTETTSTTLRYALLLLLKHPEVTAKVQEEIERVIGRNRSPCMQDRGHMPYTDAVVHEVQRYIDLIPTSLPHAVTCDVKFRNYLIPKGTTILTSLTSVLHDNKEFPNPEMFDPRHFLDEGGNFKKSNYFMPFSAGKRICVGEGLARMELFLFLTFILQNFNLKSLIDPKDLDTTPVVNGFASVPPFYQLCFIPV
The AC50 is the concentration at which the activity in the assay is half-maximal. Consider `CC(C)(C)NC[C@H](O)c1cc(O)cc(O)c1`, for which the AC50 result was “inactive”.

Take `O=C(C[C@@H](c1ccccc1)N1CCCCC1)c1ccccc1`: the AC50 was 2.51 µM (active).

`CCN1CCC[C@H]1CNC(=O)c1c(OC)ccc(Br)c1OC`: the AC50 result is “inactive”.

`O=C(c1cnccn1)N1CCC2(CCCN(Cc3nccs3)C2)CC1`: the concentration at half-maximal activity (AC50) was 15.8 µM (active).

As to `Cc1ccccc1-c1nc(N(C)C)c2ccccc2n1`, the AC50 was 20 µM (active).

For `O=C1C2Sc3[nH]c(=O)sc3C(c3ccccc3)C2C(=O)N1c1ccc(Cl)cc1` (stereo not given), the half-maximal activity concentration (AC50) was 2.82 µM (active).

For `CC(C)(C)NC(=O)CN(Cc1cccs1)C(=O)CCC(=O)Nc1nccs1`, the AC50 was 7.94 µM (active).

Turning to `CO[C@@H]1COC(=O)[C@H]2CCCN2C(=O)[C@@H](C)COC(=O)C/C=C\[C@H]1C`, the activity, negative = inhibition is 91.7% [at 11.4 µM].

Turning to `O=C(O)c1ccccc1-c1ccc(/C=c2\sc3nc4cc(Br)cnc4n3c2=O)o1`, the AC50 is 35.5 µM (active).

For the compound `CCc1cc2c(c(CC)n1)CCC(=O)N2Cc1ccc(-c2ccccc2-c2nn[nH]n2)cc1`, the AC50 was 5.01 µM (active).

`CCN(CC(=O)NCc1cccs1)S(=O)(=O)c1ccc(C(C)C)cc1`: the half-maximal activity concentration (AC50) was 5.62 µM (active).

In the case of `C[C@@H](C1=C(CCN(C)C)Cc2ccccc21)c1ccccn1`, the AC50 is 2.51 µM (active).

`O=C(Nc1ccccc1)N1CC2(CCN(C(=O)c3cc(C(F)(F)F)cc(C(F)(F)F)c3)CC2)C1`: the AC50 entry is “inactive”.

On to `CC(=O)Nc1ccc(N2CCCCC2)c(C(=O)Nc2cccc(C)c2)c1`, for which the half-maximal activity concentration (AC50) was 20 µM (active).

Regarding `COCC(=O)N1CCC2(CC1)CN(Cc1ccc(C#N)cc1)C2`, the AC50 result was “inactive”.

In the case of `O=C(O)CCCCCNC(=O)c1ccccc1Br`, the AC50 result is “inactive”.

Turning to `O=C(NCCCN1CCN(C2CCCCC2)CC1)Nc1ccccc1C(F)(F)F`, the AC50 result is “inactive”.

Regarding `C/C(CCN1CCCCc2nc(C)c(C)cc21)=N\O[C@@H](C)c1cn([C@H](CO)Cc2ccccc2)nn1`, the activity, negative = inhibition is -12.5% [at 11.4 µM] and 36.9% [at 11.4 µM].

With `COc1ncc2nc(-c3cccs3)c(=O)n(CCC#N)c2n1`, the AC50 result is “inactive”.

Turning to `COc1cccc(-c2cncnc2NCCc2cnc[nH]2)c1`, the AC50 was 0.01 µM (active).

In the case of `C=CCn1c(SCc2ccc3c(c2)OCO3)nc2scc(-c3ccco3)c2c1=O`, the concentration at half-maximal activity (AC50) was 1.41 µM (active).

For the compound `Cc1ccccc1CSc1nnc(-c2cccs2)n1Cc1ccco1`, the AC50 was 1.41 µM (active).

For `CC1=NS(=O)(=O)c2cc(Cl)ccc2N1`, the AC50 entry is “inactive”.

For `Cc1ccc2nc(SCc3nc4c(cnn4-c4ccccc4)c(=O)[nH]3)[nH]c2c1`, the half-maximal activity concentration (AC50) is 4.47 µM (active).

As to `CCn1c(=O)[nH]c2ccccc21`, the AC50 result is “inactive”.

Regarding `Cc1nc(NC(=O)c2ccco2)sc1-c1csc(Nc2ccc(Cl)cc2Cl)n1`, the AC50 was 0.355 µM (active).

`CC/C=C\CC[C@H](O)C1=CCCCC1=O`: the activity, negative = inhibition was 13.3% [at 11.4 µM].

`N#CCSc1ncnc2c1cnn2CCO`: the AC50 entry is “inactive”.

Consider `COC(=O)c1ccccc1NC(=O)C1CCN(C(=O)c2ccc(OC)cc2)CC1`, for which the AC50 is 14.1 µM (active).

For the compound `Cc1ccc(-c2cc(C(=O)NN=C3CCCC3)c3ccccc3n2)cc1`, the concentration at half-maximal activity (AC50) is 28.2 µM (active).

Turning to `c1nc(NCCc2cnc[nH]2)c2[nH]cnc2n1`, the activity, negative = inhibition was -12.5% [at 11.4 µM].

Consider `C=CC1=C(C(=O)O)N2C(=O)[C@@H](NC(=O)/C(=N\OCC(=O)O)c3csc(N)n3)[C@@H]2SC1`, for which the AC50 result is “inactive”.

In the case of `C=CCNCCOCCOc1ccc(C)cc1[N+](=O)[O-]`, the AC50 entry is “inactive”.

`CC(C)(C)NC(=S)Nc1ccc(Nc2ccccc2)cc1`: the AC50 is 4.47 µM (active).

As for `Cc1cc(C)c(S(C)(=O)=O)c(Oc2ccc(C(C)(C)C)cc2)n1`, the AC50 is 7.94 µM (active).

For `Cn1c2c(c(=O)n(C)c1=O)[C@@H]1c3c(ccc4ccccc34)OC[C@@H]1CO2`, the concentration at half-maximal activity (AC50) was 14.1 µM (active).

On to `COc1ccc(C2CC(=O)CC(=O)C2n2cncn2)cc1` (stereo not given), for which the AC50 entry was “inactive”.

For the compound `Cc1cccc(NC(=S)Nc2ccc(Br)cc2)c1`, the AC50 is 0.708 µM (active).

As to `Cc1nn(C)cc1CNC(=O)CCC(=O)O`, the AC50 result is “inactive”.

Consider `CNC(=O)NC(=S)NC(=O)c1ccc(OC)cc1`, for which the AC50 is 14.1 µM (active).

Turning to `Cc1c(NC(C)C)c(=O)n(-c2ccccc2)n1C`, the AC50 entry was “inactive”.

For the compound `CC(=O)OC[C@@H]1O[C@H](C/C=N\OC[C@@H](C)[C@H](OCc2ccccc2)C(C)C)C=C[C@@H]1OC(C)=O`, the activity, negative = inhibition was -16.1% [at 11.4 µM].

For `O=C(c1ccc(Cl)c(Cl)c1)c1cc(-c2ccccn2)c(N2CCOCC2)s1`, the AC50 was 7.94 µM (active).

As for `CCOC(=O)C1=C(CSc2nc3ccccc3s2)NC(=O)NC1c1cc(C)ccc1C` (stereo not given), the AC50 was 7.94 µM (active).

As to `COC(=O)[C@@]1(Cc2ccccc2)[C@H]2c3cc(C(=O)N4CCCC4)n(Cc4ccsc4Br)c3C[C@H]2CN1C(=O)c1ccccc1`, the AC50 is 2.51 µM (active).

On to `S=C(NCc1ccccn1)Nc1cccc(Cl)c1`, for which the half-maximal activity concentration (AC50) was 3.55 µM (active).

As for `COc1ccccc1CN1CC[C@@]2(CCCN(C(C)=O)C2)C1`, the AC50 result is “inactive”.

In the case of `CS(=O)(=O)c1ccccc1-c1nc(-c2cc(C(F)(F)F)cc(C(F)(F)F)c2)no1`, the AC50 result is “inactive”.

For `NC(=S)c1ccc[n+]([C@@H]2O[C@@H](COP(=O)([O-])OP(=O)(O)OC[C@@H]3O[C@@H](n4cnc5c(N)ncnc54)[C@@H](OP(=O)(O)O)[C@H]3O)[C@@H](O)[C@H]2O)c1`, the AC50 result was “inactive”.

For the compound `CC(C)CCNC(=O)C12CN(Cc3ccccc3)CC1C(c1cccc([N+](=O)[O-])c1)=NO2` (stereo not given), the concentration at half-maximal activity (AC50) was 3.55 µM (active).

As for `CCCCNC(=S)NNC(=O)c1csc2c1CCC(C)C2` (stereo not given), the AC50 was 3.98 µM (active).

Regarding `O=C(c1cccc(F)c1)N1CCC[C@@]2(CCN(C(c3ccccc3)c3ccccc3)C2)C1`, the AC50 result was “inactive”.

Consider `COC(=O)[C@@]1(Cc2ccccc2)[C@H]2c3cc(C(=O)N4CCCC4)n(Cc4cccc5ccccc45)c3C[C@H]2CN1C(=O)c1ccccc1`, for which the AC50 is 2.51 µM (active).

On to `COc1ccccc1OCC(=O)NNC(=O)c1cnccn1`, for which the AC50 entry is “inactive”.

For `COc1ccccc1CNc1ncncc1-c1ccccc1C`, the AC50 was 3.98 µM (active).

As for `COCCn1c(=O)c(-c2cc(F)cc(F)c2)nc2cnc(N3CCN(C)CC3)nc21`, the AC50 result was “inactive”.

Take `COc1ccc(NC(C)=O)cc1NC(=O)CN1CCN(C2c3ccccc3-c3ccccc32)CC1`: the half-maximal activity concentration (AC50) was 2.51 µM (active).

Regarding `O=c1c(CCc2ccccc2)nc2cncnc2n1Cc1ccccc1Cl`, the half-maximal activity concentration (AC50) is 5.01 µM (active).

With `Cc1ccccc1NS(=O)(=O)c1ccc2[nH]cc(C(=O)N(C)Cc3ccco3)c(=O)c2c1`, the AC50 is 25.1 µM (active).

With `CC(C)(CO)[C@H](O)C(=O)NCCCO`, the AC50 entry was “inactive”.

`CCC(C)(C)c1ccc(Oc2cccc(C(=O)O)c2)cc1`: the activity, negative = inhibition is -38.4% [at 11.4 µM].

With `CN1CCN(CC(O)c2ccccc2)CC1` (stereo not given), the AC50 result is “inactive”.

For `COC(=O)c1cc(OC)c(OC)cc1NC(=O)CSc1ccc(C)cc1`, the AC50 is 1.78 µM (active).

For the compound `C#CCn1c(=O)c2c(ncn2C)n(C)c1=O`, the AC50 entry is “inactive”.

For `CC[N+](C)(CC)CCOC(=O)C1c2ccccc2Oc2ccccc21`, the activity, negative = inhibition was 2.44% [at 25.6 µM].

In the case of `CC(C)CCn1c(Oc2ccccc2Cl)nc2c1c(=O)n(C)c(=O)n2C`, the half-maximal activity concentration (AC50) is 15.8 µM (active).

Regarding `C[C@@]12CCC(=O)C=C1CC[C@H]1[C@H]3CC[C@](O)(C(=O)CO)[C@]3(C)CC(=O)[C@@H]12`, the AC50 entry is “inactive”.

For `COc1ccccc1CCn1c(=O)c(-c2cccc(Cl)c2)nc2cncnc21`, the AC50 is 0.251 µM (active).

As to `CCC(C)(C)N=C(NC#N)Nc1cccnc1`, the AC50 result was “inactive”.

Turning to `Cc1cccc(CNc2nc(-c3cccc(NS(C)(=O)=O)c3)nc3ccccc23)c1`, the AC50 was 2.51 µM (active).

Regarding `c1cc2c(cc1C(N1CCNCC1)N1CCNCC1)OCO2`, the activity, negative = inhibition was 14.2% [at 11.4 µM].

For `Cc1cc(O)c(C(C)C)cc1NC(=O)Nc1cccc2ccccc12`, the half-maximal activity concentration (AC50) was 0.0501 µM (active).

For the compound `Nc1cc(Cl)ccc1Oc1ccccc1`, the AC50 is 3.98 µM (active).

`COc1cccc(-c2cc(NCc3ccccc3)ncn2)c1`: the AC50 was 7.94 µM (active).

Consider `Cc1c(C=O)c2ccccn2c1C(=O)c1ccncc1`, for which the concentration at half-maximal activity (AC50) is 1.78 µM (active).

Consider `Cc1ccc(C)c(Cn2c(C(=O)OC(C)C)cc3c2ccn3C)c1`, for which the AC50 is 1.78 µM (active).

In the case of `CC(CO)(CO)N=Cc1cc(I)cc(I)c1O`, the activity, negative = inhibition is -13.1% [at 11.4 µM].

Consider `CC1=CC(C)(C)N(C)C(=O)N1c1ccc(Cl)cc1`, for which the AC50 was 15.8 µM (active).

As to `CCOC(=O)c1c(C)c(C(=O)N2CCCCCC2)c(C)n1C`, the concentration at half-maximal activity (AC50) is 7.08 µM (active).

On to `N#Cc1cccc(-c2cncnc2NCc2cccnc2)c1`, for which the AC50 was 3.98 µM (active).

As for `COc1ccc(NC(=O)NCc2cccn2C)c(OC)c1`, the AC50 is 6.31 µM (active).

Consider `O=S(=O)(O)CCCc1cccc2ccccc12`, for which the activity, negative = inhibition is 21.3% [at 11.4 µM].

In the case of `O=C(CSc1nnc2sc3ccccc3n12)NCc1ccco1`, the AC50 was 10 µM (active).

As for `CC(=O)Nc1ccc(C2=NN(CC#N)C(=O)SC2)cc1`, the AC50 entry is “inactive”.

On to `O=C(O)/C(=C\c1ccc(O)cc1)c1cccc2ccccc12`, for which the activity, negative = inhibition was -11.8% [at 11.4 µM].

For `CC1CCN(c2ccc(/C=N/n3nnnc3N)cc2[N+](=O)[O-])CC1`, the AC50 entry is “inactive”.

As to `Nc1nc2c(c(=O)[nH]1)N(C=O)[C@H](CNc1ccc(C(=O)N[C@@H](CCC(=O)O)C(=O)O)cc1)CN2`, the AC50 entry is “inactive”.

Regarding `O=C(c1cc(C(F)(F)F)cc(C(F)(F)F)c1)N1CCC[C@@]2(CCN(Cc3ccccc3)C2)C1`, the AC50 entry was “inactive”.

As for `CCCc1nc2ccccc2c(C(=O)OCC(=O)Nc2cccc(S(=O)(=O)N3CCOCC3)c2)c1CC`, the half-maximal activity concentration (AC50) was 3.55 µM (active).

With `CCOC(=O)CCN1C(=O)[C@H]2[C@H]3[C@H](O)[C@H](O)C/C(=N/OC[C@@H](O)COCc4ccco4)[C@H]3CC[C@@H]2C1=O`, the activity, negative = inhibition was 34% [at 11.4 µM].

Consider `O=C(O)/C=C\[C@H](O)c1ccc(Cl)cc1`, for which the AC50 result is “inactive”.

With `Cc1nn(-c2ccc(F)cc2)c(C)c1NS(=O)(=O)c1ccc2ccccc2c1`, the concentration at half-maximal activity (AC50) was 0.316 µM (active).

For the compound `COC(=O)[C@@]1(Cc2ccc(OC)cc2)[C@H]2c3cc(C(=O)N4CCCC4)n(Cc4cc(F)cc5c4OCOC5)c3C[C@H]2CN1C(=O)c1ccccc1`, the AC50 is 7.94 µM (active).

With `COc1ccc(-c2nc3cnc(N4CCNCC4)nc3n(Cc3ccc(F)cc3)c2=O)cc1`, the AC50 entry is “inactive”.

Turning to `O=C(O)c1nn(-c2ccccc2)nc1-c1nn(-c2ccccc2)nc1C(=O)O`, the AC50 result was “inactive”.

The values above are taken from PubChem BioAssay AID1851 (National Center for Advancing Translational Sciences (NCATS), 2009).
